The panel holds about 83,000 compounds, 20% with a hit somewhere; the sample as a whole holds those more often.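 Note: values are percent growth. 100 is the growth of untreated cells, values between 100 and 0 indicate rising inhibition; between -100 and 0 indicates cell death.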 Values without a mark were called inactive. Calls of active or inactive are those of the source. The calls were made as follows: active = growth percent below 10; inactive = the rest.
Assays:
Test in all cases: NCI-60 one-dose screen, 48 h (100 = growth as untreated, 0 = no growth, -100 = all killed)
A549/ATCC NSCLC = conditions: 10 µM unless noted
DU-145 prostate = conditions: 10 µM unless noted
SF-295 CNS = conditions: 10 µM unless noted
SF-539 CNS = conditions: 10 µM unless noted
UACC-257 melanoma = conditions: 10 µM unless noted
HCT-15 colon = conditions: 10 µM
HT29 colon = conditions: 10 µM unless noted
SNB-75 CNS = conditions: 10 µM unless noted
SK-MEL-5 melanoma = conditions: 10 µM unless noted
LOX IMVI melanoma = conditions: 10 µM unless noted
SK-MEL-2 melanoma = conditions: 10 µM unless noted
ACHN renal = conditions: 10 µM unless noted
CAKI-1 renal = conditions: 10 µM unless noted
A498 renal = conditions: 10 µM unless noted
HL-60(TB) leukemia = conditions: 10 µM unless noted
MOLT-4 leukemia = conditions: 10 µM
OVCAR-8 ovarian = conditions: 10 µM unless noted
IGROV1 ovarian = conditions: 10 µM
HS 578T breast = conditions: 10 µM unless noted
RXF 393 renal = conditions: 10 µM unless noted

Nc1ccc(N)c2c1Oc1ccccc1O2
growth (A549/ATCC NSCLC): 107%
growth (DU-145 prostate): 94.3%
growth (SF-295 CNS): 101%
growth (SF-539 CNS): 89.1%
growth (UACC-257 melanoma): 102%
growth (HCT-15 colon): 105%
growth (HT29 colon): 110%
growth (SNB-75 CNS): 108%
growth (SK-MEL-5 melanoma): 72.6%
growth (LOX IMVI melanoma): 90.3%
growth (SK-MEL-2 melanoma): 95.9%
growth (ACHN renal): 94.7%
growth (CAKI-1 renal): 84.3%
growth (A498 renal): 92.9%
growth (HL-60(TB) leukemia): 69.4%
growth (MOLT-4 leukemia): 81.6%
growth (OVCAR-8 ovarian): 97.5%
growth (IGROV1 ovarian): 6.91% (active)
growth (HS 578T breast): 75.2%

O=C(/C=C/c1ccccc1)N[C@@H](CO)Cc1cnc[nH]1
growth (DU-145 prostate): 114%
growth (RXF 393 renal): 118%
growth (SF-295 CNS): 98.9%
growth (SF-539 CNS): 95.6%
growth (HCT-15 colon): 98.6%
growth (HT29 colon): 105%
growth (SNB-75 CNS): 94.3%
growth (SK-MEL-5 melanoma): 103%
growth (LOX IMVI melanoma): 97.2%
growth (SK-MEL-2 melanoma): 102%
growth (ACHN renal): 96.4%
growth (CAKI-1 renal): 100%
growth (A498 renal): 115%
growth (HL-60(TB) leukemia): 98.8%
growth (MOLT-4 leukemia): 93.8%
growth (OVCAR-8 ovarian): 99.8%
growth (IGROV1 ovarian): 92.9%
growth (HS 578T breast): 116%

CNC(=O)Oc1cccc(N(C)C)c1
growth (A549/ATCC NSCLC): 93%
growth (DU-145 prostate): 110%
growth (RXF 393 renal): 103%
growth (SF-295 CNS): 99.8%
growth (SF-539 CNS): 100%
growth (UACC-257 melanoma): 93.5%
growth (HCT-15 colon): 103%
growth (HT29 colon): 106%
growth (SNB-75 CNS): 97.5%
growth (SK-MEL-5 melanoma): 99.2%
growth (LOX IMVI melanoma): 96.9%
growth (SK-MEL-2 melanoma): 83.4%
growth (ACHN renal): 104%
growth (CAKI-1 renal): 91.6%
growth (A498 renal): 104%
growth (HL-60(TB) leukemia): 103%
growth (MOLT-4 leukemia): 107%
growth (OVCAR-8 ovarian): 99.5%
growth (IGROV1 ovarian): 108%
growth (HS 578T breast): 108%

CC(=O)Oc1ccc(Cl)cc1
growth (A549/ATCC NSCLC): 97.9%
growth (RXF 393 renal): 105%
growth (SF-295 CNS): 112%
growth (SF-539 CNS): 89.1%
growth (UACC-257 melanoma): 95.1%
growth (HCT-15 colon): 95.1%
growth (HT29 colon): 98.3%
growth (SNB-75 CNS): 81.9%
growth (SK-MEL-5 melanoma): 104%
growth (LOX IMVI melanoma): 90.5%
growth (SK-MEL-2 melanoma): 106%
growth (ACHN renal): 97.5%
growth (CAKI-1 renal): 90.5%
growth (A498 renal): 82.2%
growth (HL-60(TB) leukemia): 98.4%
growth (MOLT-4 leukemia): 90.3%
growth (OVCAR-8 ovarian): 101%
growth (IGROV1 ovarian): 114%
growth (HS 578T breast): 90.3%

CO[C@@H](c1ccccc1Cl)[C@H](C)OC(N)=O
growth (A549/ATCC NSCLC): 98.4%
growth (DU-145 prostate): 106%
growth (RXF 393 renal): 113%
growth (SF-295 CNS): 95.8%
growth (SF-539 CNS): 96.6%
growth (UACC-257 melanoma): 91.7%
growth (HCT-15 colon): 96.9%
growth (HT29 colon): 106%
growth (SNB-75 CNS): 70.8%
growth (SK-MEL-5 melanoma): 98.7%
growth (LOX IMVI melanoma): 98.1%
growth (SK-MEL-2 melanoma): 107%
growth (ACHN renal): 99.6%
growth (CAKI-1 renal): 92.1%
growth (A498 renal): 96.3%
growth (HL-60(TB) leukemia): 106%
growth (MOLT-4 leukemia): 107%
growth (OVCAR-8 ovarian): 103%
growth (IGROV1 ovarian): 102%
growth (HS 578T breast): 99.9%

C[C@]12CC[C@@H]3C4=C(CC[C@H]3[C@@H]1CC[C@@H]2O)CC(=O)CC4
growth (A549/ATCC NSCLC): 98.4%
growth (DU-145 prostate): 116%
growth (RXF 393 renal): 100%
growth (SF-295 CNS): 102%
growth (SF-539 CNS): 103%
growth (UACC-257 melanoma): 92.8%
growth (HCT-15 colon): 100%
growth (HT29 colon): 105%
growth (SNB-75 CNS): 101%
growth (SK-MEL-5 melanoma): 59%
growth (LOX IMVI melanoma): 90.2%
growth (SK-MEL-2 melanoma): 127%
growth (ACHN renal): 104%
growth (CAKI-1 renal): 92%
growth (A498 renal): 90.6%
growth (HL-60(TB) leukemia): 99.5%
growth (MOLT-4 leukemia): 89%
growth (OVCAR-8 ovarian): 101%
growth (IGROV1 ovarian): 121%
growth (HS 578T breast): 5.03% (active)

Cc1cc(C)nc(C)c1.[Cl][Hg][Cl]
growth (A549/ATCC NSCLC): 97.2%
growth (DU-145 prostate): 102%
growth (RXF 393 renal): 124%
growth (SF-295 CNS): 94.9%
growth (SF-539 CNS): 103%
growth (UACC-257 melanoma): 93.8%
growth (HCT-15 colon): 101%
growth (HT29 colon): 95.7%
growth (SNB-75 CNS): 96%
growth (SK-MEL-5 melanoma): 106%
growth (LOX IMVI melanoma): 80.2%
growth (SK-MEL-2 melanoma): 98.7%
growth (ACHN renal): 101%
growth (CAKI-1 renal): 96.4%
growth (A498 renal): 120%
growth (HL-60(TB) leukemia): 93.7%
growth (MOLT-4 leukemia): 92%
growth (OVCAR-8 ovarian): 100%
growth (IGROV1 ovarian): 106%
growth (HS 578T breast): 108%

Oc1ccc2c3c1O[C@H]1c4[nH]c5ccccc5c4C[C@@]4(O)C(C2)N(CC2CC2)CC[C@]314
growth (A549/ATCC NSCLC): 90%
growth (DU-145 prostate): 96.6%
growth (SF-295 CNS): 98.3%
growth (SF-539 CNS): 103%
growth (UACC-257 melanoma): 97.4%
growth (HCT-15 colon): 99.7%
growth (HT29 colon): 83.9%
growth (SNB-75 CNS): 76.8%
growth (SK-MEL-5 melanoma): 96.4%
growth (LOX IMVI melanoma): 87.3%
growth (SK-MEL-2 melanoma): 90.1%
growth (ACHN renal): 89.7%
growth (CAKI-1 renal): 92.3%
growth (A498 renal): 100%
growth (HL-60(TB) leukemia): 98.6%
growth (MOLT-4 leukemia): 74.4%
growth (OVCAR-8 ovarian): 93.2%
growth (IGROV1 ovarian): 97.5%
growth (HS 578T breast): 92.1%

Source: PubChem BioAssay (NCI)
